Source: PubChem BioAssay (EPA / NIEHS)
Records with an inconclusive call do not appear. The source made the active and inactive calls. The calls were made as follows, unless noted: active = hit-call score of the fitted dose curve at least 0.9, where 1 is the maximum; inactive = score below 0.9.

How the values were obtained:
[1] = CCTE_Shafer_MEA_acute_burst_percentage_std: CCTE's Neural Acute Assay for Standard Deviation of Burst Percentage, Shafer Lab (AID 2284018);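 also: fitted in the negative direction so actives lower burst percentage SD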
Summary of the method: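 Rat primary cortical neurons on 48-well MEAs, DIV 13 or 15, 37 C. 40-min baseline then 40-min recording with compound (0.03-40 uM); well-level SD of per-electrode burst spike percentage, expressed as percent change from baseline.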

[2] = CCTE_Shafer_MEA_acute_per_network_burst_spike_number_std: CCTE's Neural Acute Assay for Standard Deviation of Number of Spikes in a Network Burst, Shafer Lab (AID 2284020);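 also: fitted for decrease in spike-number SD versus DMSO so actives lower it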
Summary of the method: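 Rat cortical cultures, DIV 13/15, 37 C; 20-min stabilisation, 40-min baseline, compound 0.03-40 uM, 40-min re-record. Spikes detected at 8x rms noise (300-5000 Hz band-pass). Readout: % change from baseline in per-burst spike-number SD.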

[3] = CCTE_Shafer_MEA_acute_per_network_burst_electrodes_number_mean: CCTE's Neural Acute Assay for Mean Number of Electrodes in a Network Burst, Shafer Lab (AID 2284021);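 also: curves fitted for decreases only so hits reduce electrodes per burst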
Summary of the method: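 Percent change from baseline in average electrode count per network burst, rat cortical cultures on 48-well MEAs; 40-min recordings each side of exposure, DIV 13 or 15; threshold 8x rms noise; DMSO as negative control.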

[4] = CCTE_Shafer_MEA_acute_network_burst_percentage: CCTE's Neural Acute Assay for Percentage of Network Bursts, Shafer Lab (AID 2284022);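 also: curves fitted for loss so actives lower network burst percentage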
Summary of the method: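 On DIV 13 or 15, at least three wells of rat cortical neurons per compound are dosed at 0.03-40 uM. Spontaneous firing is detected at 8x rms noise for 40 min before and after dosing at 37 C. The percent change in network-burst spike share is reported.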

[5] = CCTE_Shafer_MEA_acute_cross_correlation_area: CCTE's Neural Acute Assay for Area of Cross Correlation, Shafer Lab (AID 2284024);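 also: area under pooled inter-electrode spike cross-correlation near zero lag as percent change from own baseline; curves fitted for loss of cross-correlation area so actives lower synchrony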
Summary of the method: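 Extracellular recordings from cultured rat cortical neurons measure network synchrony as cross-correlation area; each well's post-compound value (0.03-40 uM, 40 min) is compared with its own 40 min baseline to give percent change.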

[6] = CCTE_Shafer_MEA_acute_cross_correlation_HWHM: CCTE's Neural Acute Assay for Cross Correlation at Half Width at Half Maximum, Shafer Lab (AID 2284026);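 also: percent change per well from pre-dose baseline in spike cross-correlogram half width; hits are a decrease in cross-correlogram half width relative to DMSO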
Summary of the method: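 Percent change in cross-correlogram half width at half maximum, narrower meaning more synchrony, was derived per well from paired 40-min recordings before and during exposure to 0.03-40 uM compound in rat cortical cultures at 37 C.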

[7] = CCTE_Shafer_MEA_acute_synchrony_index: CCTE's Neural Acute Assay for Synchrony, Shafer Lab (AID 2284027);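 also: network synchrony index of spontaneous spiking in primary rat cortical neurons on MEAs; fitted for loss of signal so actives lower synchrony relative to DMSO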
Summary of the method: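 Rat cortical cultures, DIV 13/15; spikes detected at 8x rms noise, 300-5000 Hz band-pass. Compound 0.03-40 uM, ≥3 wells; 40-min pre- and post-exposure recordings, 37 C. Readout: % change in synchrony index; loss-of-signal fit vs DMSO.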

[8] = CCTE_Deisenroth_AIME_96WELL_CTox_Active: Cytotoxicity Assessment (CTOX) in CCTE's 96-well Estrogen Receptor Transactivation Assay with AIME metabolic competence (metabolism positive), Deisenroth Lab (AID 2284028; active = hit-call score of the fitted dose curve at least 0.9, where 1 is the maximum)
Summary of the method: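 Cytotoxicity in VM7Luc4E2 breast cells after 24 h exposure to medium from a 2 h metabolic pre-incubation with induced rat hepatic S9 in alginate microspheres; fluorescent live-cell protease readout, 10-point series 0.002–200 uM, n=4.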

Measured: AC50

O=C1O[C@H]([C@@H](O)CO)C(O)=C1O
not listed: [8]
inactive: all other assays above

Cc1c2ccccc2c(C)c2c1ccc1ccccc12
active: [1] 35.2 µM | [6] 26.3 µM | [7] 36.9 µM
not listed: [8]
inactive: all other assays above

NC(=O)c1nc(-c2cccc(-c3cc(F)ccc3OCC(F)(F)C(F)(F)F)c2)n[nH]1
active: [1] 2.16 µM | [2] 37.4 µM | [6] 8.29 µM | [7] 6.63 µM
inactive: [3] | [4] | [5]

CC(C)(c1cc(Br)c(O)c(Br)c1)c1cc(Br)c(O)c(Br)c1
not listed: [8]
inactive: all other assays above

CN(C[C@@H](CC[N+]12CCC(C3CCCCC3)(CC1)CC2)c1ccc(Cl)c(Cl)c1)C(=O)c1cc(C(F)(F)F)cc(C(F)(F)F)c1
active: [1] 2.53 µM | [2] 8.89 µM | [3] 5 µM | [4] 8.37 µM | [6] 8 µM | [7] 8.29 µM
inactive: [5]

CC1=CC(=O)/C(=C(/C)O)C(=O)O1
not listed: [8]
inactive: all other assays above

O=c1c(-c2ccc(O)cc2)coc2cc(O)cc(O)c12
inactive: [8]

OC12N=C(c3ccccc3)SC1Cc1cc(Cl)ccc12 (stereo not drawn)
inactive: [2] | [4] | [5]
active: [1] 30.7 µM | [3] 32.5 µM | [6] 31.3 µM | [7] 31.8 µM

O=c1[nH]sc2ccccc12
inactive: [1] | [2] | [3]
active: [4] 7.94 µM | [5] 0.0302 µM | [6] 32.6 µM | [7] 20 µM

O=C(O)c1ccccc1-n1cc(C(=O)O)c(=O)c2cc(Nc3c(F)cc(F)cc3Cl)c(Cl)cc21
not listed: [8]
inactive: all other assays above

CC/C(=C(/CC)c1ccc(O)cc1)c1ccc(O)cc1
active: [1] 35.4 µM | [3] 20 µM | [4] 10.5 µM | [6] 20 µM | [7] 10.2 µM
inactive: [2] | [5]

CCN(CC)C(=O)c1cc(S(=O)(=O)Cc2ccccc2)c(N2CCC(c3ccccc3)CC2)cc1N(CC)CCN(C)C
active: [4] 13.3 µM | [6] 11 µM | [7] 11.8 µM
not listed: [8]
inactive: all other assays above

CCN(Cc1cccc(S(=O)(=O)O)c1)c1ccc(C(=C2C=CC(=[N+](CC)Cc3cccc(S(=O)(=O)O)c3)C=C2)c2ccccc2S(=O)(=O)[O-])cc1
active: [7] 12.9 µM
not listed: [8]
inactive: all other assays above

COc1cccc([C@H](O)C2CCN(CCc3ccc(F)cc3)CC2)c1OC
active: [2] 6.88 µM | [6] 10.2 µM
not listed: [8]
inactive: all other assays above

CC(O)CC(C)(C)O (stereo not drawn)
not listed: [8]
inactive: all other assays above

NCc1cccc(C2CCN(C(=O)c3ccc(C#Cc4ccccc4F)o3)CC2)c1
active: [2] 20 µM | [3] 20 µM | [4] 31.4 µM | [6] 34.9 µM | [7] 28.6 µM
inactive: [1] | [5]

CCCCOC(=O)c1ccc(O)cc1
not listed: [8]
inactive: all other assays above
